Data reported in publication PMC4242493, “Sequence specificity incompletely defines the genome-wide occupancy of Myc”.
Whole data set: some 33,000 sequences, median “normalized occupancy” near 0.075, cut for the highest 2% near 0.095. For the sample, the highest values were picked, then their nearest neighbours and some sequences at random.

These sequences were tested against MaxL homodimer (Homo sapiens, UniProt P61244 1-160) (assay: universal protein-binding microarray (PBM); PBS-based mixture, 10 nM His-tagged protein dimer, 2% milk, 200 ng/uL BSA, 50 ng/uL salmon testes DNA, 0.02% TX-100; detection with Alexa 488 anti-His antibody;; high values mean tight binding). Details: protein: recombinant; tags: C-terminal His-tag (pET21a); chain copies: 2; dsDNA, one strand shown.
Sequence of MaxL homodimer (P61244 whole entry): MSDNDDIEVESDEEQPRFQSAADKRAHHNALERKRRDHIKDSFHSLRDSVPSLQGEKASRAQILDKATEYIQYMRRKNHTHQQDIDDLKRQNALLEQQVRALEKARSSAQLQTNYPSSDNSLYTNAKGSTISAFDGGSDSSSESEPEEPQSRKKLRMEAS
Summary of the method: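 Each 8-mer received a fluorescence intensity from GenePix 4400A scans of Agilent 4 x 44 K 'all 10-mer' universal arrays. Those arrays had been incubated with His-tagged protein dimer at 10 nM, and the bound protein was marked with a fluorophore-conjugated anti-His antibody at 10 ng/μL. Binding occupancy is the intensity scaled to that of the highest-ranked sequence word.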

Sequence	binding signal [normalized occupancy]
GTATATCA	0.0787
ATGCAATG	0.08
CCACATAG	0.0803
CCATATCG	0.083
CCATGGTC	0.0849
CCCGTCCC	0.0747
TATGAATA	0.0823
TCATTGCA	0.0829
CACGAGAG	0.0911
AAGCATGT	0.0997
AGCACGAG	0.0964
CGTGCACG	0.123
TAGACCTA	0.0731
ACAGAAGA	0.0734
ACCATGGT	0.0862
AATGTTTA	0.0748
ATTGGCGC	0.0745
CAAGTGGC	0.0744
AGATGCCA	0.0772
CGCGCGGA	0.0836
CGATGCTC	0.0773
AGTCACGC	0.0989
TCTTTCAA	0.0757
ACCACACG	0.0972
GCAACACA	0.0795

Sequence	binding signal [normalized occupancy]
AAGCAGTA	0.0725
ACACACGC	0.103
CAAGAGGG	0.0744
CTTCGTGC	0.0757
TAACTGCA	0.0726
CGTGTGCA	0.0981
ATCACATA	0.0859
CAATTTCA	0.0751
AAAATTGA	0.0757
CGAGCGCA	0.0729
GTACTACA	0.0864
CATGCTGG	0.125
ACACGTCC	0.08
CCGTGATC	0.0778
ATGCACGA	0.0913
AGCATTCA	0.0761
ACTCATGG	0.0945
ACAGGTGC	0.0832
AAACATGT	0.0983
GCATGGCA	0.102
ATATGCGA	0.0834
CATCATGC	0.0995
CATGCGCA	0.125
TATAAACA	0.0776
ACTCGACT	0.0722

Sequence	binding signal [normalized occupancy]
AATATGAC	0.0855
AGTCAGCG	0.0777
ACCCATGC	0.108
AACTAATT	0.0744
CGCTCTAA	0.0739
CAGAGACC	0.0727
AACGTGAT	0.11
CTACCCCA	0.0788
AATAACGT	0.0823
CAATGAGC	0.074
AACGTTGA	0.0764
AATGCTTA	0.0806
CAATGCGG	0.0873
GCCATGCA	0.0904
AAACCATA	0.0792
CCGTGGTA	0.0806
CGCACGCG	0.121
GCACGCGC	0.15
AGGATGAC	0.0813
AGTGGTCG	0.0719
AATGAACC	0.0718
ACAGCGTG	0.123
CGTTATGA	0.0829
TAATTGTA	0.0773
AAACACAG	0.0769

Sequence	binding signal [normalized occupancy]
GTGGACGA	0.0753
ATACACGG	0.0846
AATGAGGA	0.0838
AAAGCGCG	0.0769
AGCATCCT	0.0767
GTCAAGGA	0.0749
AACGTGAC	0.109
AGTCGCAA	0.0744
ATCCATGC	0.0942
CGAAATAC	0.0768
CCCCACGC	0.0979
ACCGTGGC	0.0752
ATGCCCTG	0.0757
CCACGTCG	0.086
AATGTGTG	0.0963
GAGCATAA	0.0797
ATTGTAAC	0.0837
TATGAGGA	0.0851
ACGCCGAA	0.0725
ACAACTGT	0.0734
AAACGTAT	0.0746
ATAGTCAG	0.0801
ATAGGGAT	0.0812
GATGAAAC	0.0811
TACGCGGA	0.0723

Sequence	binding signal [normalized occupancy]
ACCTCTAT	0.0776
GCCATGCC	0.0963
CCACCGAA	0.0733
AAACATTA	0.0779
AGATGTAT	0.0832
AACGACTG	0.0722
CGTGAAGA	0.0801
AGCGTGTG	0.0954
AACACACA	0.0847
AGATGCCC	0.0786
GGACGCGA	0.0754
AAATGTGT	0.0811
CCATGGGG	0.0949
ACAACTAA	0.0755
ACATGTCG	0.1
CACGGGGG	0.101
ATGTCTCG	0.0802
GATGTTGC	0.0781
CCACATAA	0.0799
CCTGTGAG	0.0762
AGGAACAG	0.0793
CATTCGCA	0.078
GGAAGAGA	0.0767
ACGTCTAA	0.0724
GTTCCACA	0.0784

Sequence	binding signal [normalized occupancy]
ACCATCCT	0.0757
ACCGTGGG	0.0732
ACTGACGA	0.0719
TACTTCTA	0.0754
AATGTGGG	0.0907
ATGTTGCA	0.0888
CACCTGAC	0.0973
ATGTCAAT	0.0778
ACGTGGAC	0.106
TATAAGAA	0.0821
CATTCAGC	0.0725
ACGTGTGC	0.109
AATGTGAC	0.0908
CCCACGTC	0.0804
CTGCACGA	0.0824
ACCACATC	0.0807
TAATGCTA	0.0758
AATGGTTA	0.0807
CCCGTGGC	0.0811
AGCGTGGA	0.106
AACCTTGT	0.0729
ACATAAGA	0.0789
CGATATGC	0.0806
ACTGTTTC	0.0744
ACAGCGAG	0.0728

Sequence	binding signal [normalized occupancy]
GGAGAGCA	0.0742
CCGCCACC	0.0762
GCATGCCC	0.105
CGTGATCA	0.0962
GCACCTGC	0.0846
CAGCATGA	0.106
CACGAGGC	0.134
GTCGTGTA	0.0822
GGTGCACA	0.078
CACGTTGG	0.122
CGCATGTA	0.105
CGCAAGAG	0.0757
TCACATGA	0.109
ATGCCACC	0.0841
ACCATGGA	0.0861
CATGCCCC	0.0965
CACCATGC	0.108
AACACGAT	0.0845
CCATGATA	0.0845
TAGAGCTA	0.0719
CAATGTGC	0.0924
AAGTGATA	0.0795
